Where “and” joins values, the source holds several entries; their conditions need not be identical. Equal entries are not always repeated. Inconclusive results are not listed. A call without a number means that no potency is given here. A structure can be active in one record and inactive in another. Calls of active or inactive are those of the source. Calls follow the shape of the dose curve; as a rule, active = well fitted cell-killing curve with a large enough effect in the repeat runs; inconclusive = weak or mixed curves, or effect the other way; inactive = flat fitted curve, though single readings scatter.
Test: qHTS RealTime-Glo MT Cell Viability Assay in HEK293 cells - 16 hour (AID 1224872); also: nearly all actives have a fitted effect of over 50% in size; as to activity change, negative = cytotoxicity: top concentration of the series differs between compounds
Conditions: RealTime-Glo luminescence; series mostly up to 76.8 µM; activity change, negative = cytotoxicity: at the top concentration
Text: National Center for Advancing Translational Sciences [NCATS]
NIH Chemical Genomics Center [NCGC]
U.S. Environmental Protection Agency [EPA]
National Institutes of Environmental Health Sciences [NIEHS]
National Toxicology Program [NTP]
U.S. Food and Drug Administration [FDA]
Measure of cell viability is critical in the cell-base assay. Analysis of cell viability is necessary for the characterization of cell responses to cytotoxic drugs and environmental stress. A RealTime-Glo MT Cell Viability Assay to monitor cell viability in real time of continues cell culture during 40 hours of compound treatment was used to screen Tox21 10K library compounds in Hek293 cells. The RealTime-Glo MT Cell Viability Assay is a nonlytic, homogeneous, bioluminescent method to measure cell viability in real time using a simple, plate-based method. The assay involves adding NanoLuc luciferase and a cell-permeant prosubstrate to cells in culture. Viable cells reduce the proprietary prosubstrate to generate a substrate for NanoLuc luciferase. This substrate diffuses from cells into the surrounding culture medium, where it is rapidly used by the NanoLuc Enzyme to produce a luminescent signal. The signal correlates with the number of viable cells, making the assay well suited for cytotoxicity studies.
Tox21 Assay Protocol Summary:
The mixture of Hek293 cell suspension and reagents were dispensed at 600cells/6 ul/well in 1536-well tissue culture treated black solid bottom plates using a Multidrop dispenser. After the assay plates were incubated at a 37 C/5% CO2 incubator for 5 hours, 23 nL of compounds dissolved in DMSO, positive and negative controls was transferred to the assay plate by a pintool work station. The plates were incubated at 37 C for 40 hours. The luminescence intensity were measured at 0h, 8h, 16h, 24h, 32h and 40h time points using ViewLux plate reader during compound treatment.
Potency is read from the fitted curve at half-maximal effect.

Row | Structure (SMILES) | Potency | activity change, negative = cytotoxicity
1 | CCOP(=S)(OCC)SCSC(C)(C)C | inactive | –
2 | CC(C)(C#N)N=NC(C)(C)C#N | inactive | –
3 | CCOP(=O)(O)OCC (tested in a mixture with another compound) | inactive and 24.3 µM (active) | –
4 | CCOC(=O)c1ccccc1N | inactive | –
5 | CNC(=O)Oc1cccc2c1OC(C)(C)C2 | inactive | –
6 | Clc1cccc(Cl)c1 | inactive | –
7 | ClCC(Cl)CCl | inactive | –
8 | Cl | inactive | –
9 | O=C1C(Cl)=C(Cl)C(=O)c2ccccc21 | 6.19 µM (active) and 9.77 µM (active) | –
10 | COP(=S)(OC)Oc1ccc(Sc2ccc(OP(=S)(OC)OC)cc2)cc1 | – | 1.23% [at 35.3 µM] (inactive)
11 | CC1(C)Cc2cccc(O)c2O1 | inactive | –
12 | CC(C)(c1ccccc1)c1ccc(O)cc1 | 48.6 µM (active) and 30.9 µM (active) | –
13 | CCC(=O)Nc1ccc(Cl)c(Cl)c1 | 44.5 µM (active) | –
14 | ClC(Cl)=C(Cl)C(Cl)=C(Cl)Cl | inactive | –
15 | CNC(=S)S | inactive | –
16 | O=P(OCCCl)(OCCCl)OCCCl | inactive | –
17 | N#CC(c1ccccc1)c1ccccc1 | – | -11.8% (inactive)
18 | O=[N+]([O-])c1ccc(Nc2ccccc2)cc1 | 27.8 µM (active) | –
19 | CC1CC(=O)O1 (stereo not given) | inactive | –
20 | N#Cc1cccnc1 | inactive | –

Row | Structure (SMILES) | Potency | activity change, negative = cytotoxicity
21 | COC(=O)Nc1nc2ccccc2[nH]1 | – | -11.3% (inactive)
22 | CC(C)Nc1ccc(Nc2ccccc2)cc1 | 17.3 µM (active) and 19.5 µM (active) | –
23 | O=NN(c1ccccc1)c1ccccc1 | inactive | –
24 | CCOP(=S)(OCC)SCn1c(=O)oc2cc(Cl)ccc21 | 26.3 µM (active) and 19.5 µM (active) | –
25 | CC[n+]1c(-c2ccccc2)c2cc(N)ccc2c2ccc(N)cc21 | 17.3 µM (active) and 23.9 µM (active) | –
26 | CC1(C)C(C(=O)OC(C#N)c2cccc(Oc3ccccc3)c2)C1(C)C (stereo not given) | – | -25.3% (inactive)
27 | Oc1ccc(Cl)cc1Cl | – | 0.667% (inactive)
28 | C[N+](C)(C)C | inactive | –
29 | Cc1cc(Cl)ccc1N=CN(C)C | inactive | –
30 | CN(C)P(=O)(N(C)C)N(C)C | inactive | –
31 | CCC[CH2][Sn]([Cl])([CH2]CCC)[CH2]CCC | 390 nM (active) and 692 nM (active) | –
32 | Nc1ncn[nH]1 | inactive | –
33 | Oc1ccc(Cl)cc1Cc1ccccc1 | 21.9 µM (active) and 17.6 µM (active) | –
34 | NC(=O)CN1CCCC1=O | inactive | –
35 | CC(O)CN(CC(C)O)CC(C)O (stereo not given) | inactive | –
36 | CCCCOCCOC(C)=O | inactive | –
37 | C=CC(=O)OCC(CC)(COC(=O)C=C)COC(=O)C=C | 6.33 µM (active) and 12.3 µM (active) | –
38 | CCCCOC(=O)COC(=O)c1ccccc1C(=O)OCCCC | inactive | –
39 | CCOP(=S)(OCC)OP(=S)(OCC)OCC | inactive | –
40 | Nc1ccc([N+](=O)[O-])cc1N | inactive | –
